Data published in PubChem BioAssay (NCATS).
Inconclusive results are not listed. The source made the active and inactive calls. The call rests on the fitted dose curve; in most records, active means well fitted curve in the direction sought with a large enough effect; inconclusive means small, poorly fitted or top-dose-only effect, or another doubt; inactive means no such curve, though single readings can be large; an effect the other way counts as inactive or inconclusive.

Columns and labels:
[1] = qHTS of pediatric cancer cell lines to identify multiple opportunities for drug repurposing: Primary screen for Saos-2 cells (AID 1347097); further: nearly all actives have a fitted effect of over 40% in size
Outline: (§1)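 ATP-based luminescence (CellTiter-Glo) quantifies viability after a 48-hour exposure. Compounds are dosed across 8 or 11 final concentrations; DMSO and 2.3 µM bortezomib serve as controls.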

[2] = qHTS of pediatric cancer cell lines to identify multiple opportunities for drug repurposing: Primary screen for SK-N-SH cells (AID 1347098);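 further: DMSO served as neutral control and bortezomib at 2.3 µM as positive control; nearly all actives have a fitted effect of over 65% in size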
Outline: (§2)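 Cells (500-1,000/well) rested 5 h, then received compounds for 48 h; metabolically active cells were measured by CellTiter-Glo luminescence. Final concentrations spanned up to 46 µM (MIPE, 11-point) or 0.59 nM-46 µM (NPC, 8-point) in primary screens, 11-point in follow-ups.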

[3] = qHTS of pediatric cancer cell lines to identify multiple opportunities for drug repurposing: Primary screen for NB1643 cells (AID 1347099); further: nearly all actives have a fitted effect of over 50% in size
Outline: as §1

[4] = qHTS of pediatric cancer cell lines to identify multiple opportunities for drug repurposing: Primary screen for LAN-5 cells (AID 1347100)
Outline: (§3)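 Viability after 48 h compound treatment at 37C, 500-1,000 cells/well, read as ATP luminescence with CellTiter-Glo. Primary screens used 11-point (MIPE, 0.78 nM-46 µM) or 8-point (NPC, 0.59 nM-46 µM) final concentrations; follow-up screens used 11-point dilutions.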

[5] = qHTS of pediatric cancer cell lines to identify multiple opportunities for drug repurposing: Primary screen for BT-12 cells (AID 1347101); further: nearly all actives have a fitted effect of over 25% in size
Outline: as §2

[6] = qHTS of pediatric cancer cell lines to identify multiple opportunities for drug repurposing: Primary screen for Rh18 cells (AID 1347102); further: nearly all actives have a fitted effect of over 65% in size
Outline: as §3

[7] = qHTS of pediatric cancer cell lines to identify multiple opportunities for drug repurposing: Primary screen for OHS-50 cells (AID 1347103); further: nearly all actives have a fitted effect of over 40% in size
Outline: as §2

[8] = qHTS of pediatric cancer cell lines to identify multiple opportunities for drug repurposing: Primary screen for RD cells (AID 1347104); further: nearly all actives have a fitted effect of over 55% in size
Outline: as §1

[9] = qHTS of pediatric cancer cell lines to identify multiple opportunities for drug repurposing: Primary screen for MG 63 (6-TG R) cells (AID 1347105); further: nearly all actives have a fitted effect of over 50% in size
Outline: as §1

[10] = qHTS of pediatric cancer cell lines to identify multiple opportunities for drug repurposing: Primary screen for control Hh wild type fibroblast cells (AID 1347106);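 further: series mostly up to about 46 µM; a drop in luminescence marks cytotoxicity and a rise apparent proliferation; nearly all actives have a fitted effect of over 55% in size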
Outline: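 Cells (500-1,000/well) in growth media were settled 5 h at 37 degrees C, then given compounds for 48 h. Viability was read as CellTiter-Glo luminescence. Primary runs used MIPE at 11 points (0.78 nM-46 µM) and NPC at 8 points (0.59 nM-46 µM); follow-ups used 11 points.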

[11] = qHTS of pediatric cancer cell lines to identify multiple opportunities for drug repurposing: Primary screen for Rh30 cells (AID 1347107); further: series mostly up to about 46 µM; nearly all actives have a fitted effect of over 75% in size
Outline: as §3

[12] = qHTS of pediatric cancer cell lines to identify multiple opportunities for drug repurposing: Primary screen for Rh41 cells (AID 1347108);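 further: series mostly up to about 46 µM; luminescence drop marks cytotoxic hits; nearly all actives have a fitted effect of over 70% in size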
Outline: as §1

Measured: Potency

Nc1c(I)cc(I)c(C(=O)N(CCC(=O)O)c2ccccc2)c1I
inactive: all assays above

CCCCCCCCCCCCCCCCCCN(C)C
inactive: all assays above

CCN1CCN(C(=O)N[C@@H](C(=O)N[C@@H]2C(=O)N3[C@@H]2SC(C)(C)[C@H]3C(=O)O)c2ccccc2)C(=O)C1=O
inactive: all assays above

O=C(OCC1(COC(=O)c2cccnc2)CCCC(COC(=O)c2cccnc2)(COC(=O)c2cccnc2)C1O)c1cccnc1
inactive: all assays above

O=C(CCCl)NCc1ccccc1
inactive: all assays above

Cc1cccc(C)c1NC(=O)c1ccc(N)cc1
inactive: all assays above

CN1CCC(=C2c3ccccc3CCc3cccnc32)CC1
inactive: all assays above

O=C(O)C1CCC1
inactive: all assays above

Cc1ncc([N+](=O)[O-])n1C
inactive: all assays above

CC(=O)c1ccc(O)c(C(N)=O)c1
inactive: all assays above

O=C1Cc2cc(Cl)ccc2N1
inactive: all assays above

O=C(O)Cn1cnnn1
inactive: all assays above

CC1(C)O[C@@H]2C[C@H]3[C@@H]4C[C@H](F)C5=CC(=O)C=C[C@]5(C)[C@@]4(F)[C@@H](O)C[C@]3(C)[C@]2(C(=O)CO)O1
inactive: all assays above

CC(C)NCCCC1(C(N)=O)c2ccccc2-c2ccccc21
inactive: all assays above

CCC(=O)O[C@H]1[C@H](O[C@@H]2[C@@H](C)[C@H](O[C@H]3C[C@@](C)(OC)[C@@H](O)[C@H](C)O3)[C@@H](C)C(=O)O[C@H](CC)[C@@](C)(O)[C@H](O)[C@@H](C)C(=O)[C@H](C)C[C@@]2(C)O)O[C@H](C)C[C@@H]1N(C)C
inactive: all assays above

Cc1ccc2c(Cl)cc(Cl)c(O)c2n1
inactive: all assays above

O=C1CC2(CCCC2)CC(=O)N1CCNCC1COc2ccccc2O1 (centres undefined)
inactive: all assays above

CCOC(=O)C(O)c1ccccc1 (centres undefined)
inactive: all assays above

O=C(CO)[C@@H](O)[C@H](O)[C@@H](O)CO
inactive: all assays above

CC(C)(C)C(=O)OCOC(=O)C1N2C(=O)CC2S(=O)(=O)C1(C)C (centres undefined)
inactive: all assays above

NCC(=O)O
inactive: all assays above

O=C(COCCOCCOCC(=O)Nc1c(I)cc(I)c(C(=O)O)c1I)Nc1c(I)cc(I)c(C(=O)O)c1I
inactive: all assays above

CC(C)=CCC/C(C)=C/CC/C(C)=C/CCC(=O)OC/C=C(\C)CCC=C(C)C
inactive: all assays above

Cc1ccc(O)cc1
inactive: all assays above

CCOc1ccc(NS(=O)(=O)c2ccc(N)cc2)nn1
inactive: all assays above

N#CC1(c2ccc(F)cc2)CCC(=O)CC1
inactive: all assays above

C1=CC2C3C=CC(C3)C2C1 (centres undefined)
inactive: all assays above

CC(C)C(C)(C)C(C)(C)C(C)(C)S
inactive: all assays above

CC(=O)OC[C@H]1O[C@@H](OC(C)=O)[C@H](OC(C)=O)[C@@H]1OC(C)=O
inactive: all assays above

CCS(=O)(=O)c1ccc(OC)c(C(=O)OC)c1
inactive: all assays above

CCOC(=O)C(=O)c1csc(NC=O)n1
inactive: all assays above

CN1[C@@H]2CC[C@H]1CC(NC(=O)n1c(=O)[nH]c3ccccc31)C2 (some centres undefined)
inactive: all assays above

COc1c(N2C[C@@H]3CCCN[C@@H]3C2)c(F)cc2c(=O)c(C(=O)O)cn(C3CC3)c12
inactive: all assays above

O=C(CCOCCOCCOCCOCCC(=O)Nc1c(I)cc(I)c(C(=O)O)c1I)Nc1c(I)cc(I)c(C(=O)O)c1I
inactive: all assays above

O=C(CCCCC(=O)Nc1c(I)cc(I)c(C(=O)O)c1I)Nc1c(I)cc(I)c(C(=O)O)c1I
inactive: all assays above

O=C(O)CCCC[P+](c1ccccc1)(c1ccccc1)c1ccccc1
inactive: all assays above

NS(=O)(=O)c1cc2c(cc1Cl)CN(C1CCCCC1)C2=O
inactive: all assays above
